An excerpt weighted towards active compounds, which were near 1.3% of everything screened.
HIF activator = HIF pathway transcriptional activators, primary screen, cell-based, U2OS HRE-luciferase, luminescence; activation, % at 7.5 µM (by protocol); U2OS HRE-luciferase reporter; normalized: DMSO 0%, desferrioxamine 100%; hit rate 0.32% among 300,000; AID 1910, 2009;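 active = mean activation of at least 10% of the iron chelator positive control signal, with at least half of replicates also reaching 10%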
AI-2 QS mod = Vibrio harveyi AI-2 quorum sensing modulators, primary screen, JMH597 strain, luminescence/OD600 ratio; AID 2094, 2009; hit rate 0.4% among 300,000; activity change, % at 7.5 µM; Vibrio harveyi JMH597 AI-2 luminescence/OD600 ratio, 9 h; active compounds read low; strain lacks LuxN and CqsS sensors; 0 = neutral-control median; in the data active = activity change below about -75%, passing the limit was not always enough;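 also: luminescence divided by OD600 gain over 9 h not by final OD600 alone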
Rce1 inh = yeast Rce1p protease inhibitors, primary screen, biochemical, fluorescence, cell-free homogeneous; CAAX prenyl protease 2 (Saccharomyces cerevisiae (strain ATCC 204508 / S288c)), Q03530; yeast membranes, quenched prenylated peptide cleavage fluorescence; calls only; hit rate 0.27% among 290,000;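 active = fall in fluorescence gain of 50% or more versus controls, with final raw signal at or below 3038400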;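 also: plate controls were neutral control wells for no effect and wells lacking membranes for full effect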
Target sequence (Q03530 whole entry, looked up): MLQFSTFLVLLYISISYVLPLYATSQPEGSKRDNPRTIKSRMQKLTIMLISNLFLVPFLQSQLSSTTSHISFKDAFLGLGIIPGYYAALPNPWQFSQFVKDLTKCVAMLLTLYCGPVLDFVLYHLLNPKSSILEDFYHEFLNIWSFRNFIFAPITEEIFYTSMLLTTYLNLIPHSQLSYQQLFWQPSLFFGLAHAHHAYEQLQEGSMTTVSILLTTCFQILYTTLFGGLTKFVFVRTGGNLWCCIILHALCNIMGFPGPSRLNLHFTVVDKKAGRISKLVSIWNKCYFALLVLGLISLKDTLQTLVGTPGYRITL
PGC1a acetyl inh = inhibitors of PGC1a acetylation signal, primary screen, cell-based, U2OS, AlphaScreen, inhibitor mode | AlphaScreen anti-acetyl-lysine; with virally co-expressed GCN5 acetyltransferase | inhibition, % at 15.6 µM | hit rate 0.17% among 350,000;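 active = every replicate shows inhibition of at least 40%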;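 also: 0% = neutral control wells and 100% = positive control wells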
Statin myotox sup = suppressors of statin myotoxicity in C2C12 myotubes, primary screen, cell-based, single point, plate reader | hit rate 0.78% among 330,000 | AID 602340, 2012 | rescue of ATP level, % at 7.49 µM | C2C12 myotubes + simvastatin, ATP luminescence, 48 h; scaled: DMSO 0, geranylgeraniol control 100;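 active = mean ATP rescue above about 67%, or every replicate alone reaching that limit, limit read from the data, passing the limit was not always enough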;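 also: myotubes were challenged with 10 µM simvastatin during compound exposure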
* hit, by the source's call; i = inactive; / = no result shown; + = active, no number.

SMILES	HIF activator	AI-2 QS mod	Rce1 inh	PGC1a acetyl inh	Statin myotox sup
CCCNC(=O)Nc1ccc2c(c1)OC[C@H](C)N(C(=O)C1CCOCC1)C[C@H](C)[C@@H](OC)CN(C)C2=O	/	/	/	4.1	-0.7
O=S1(=O)N=C(N/N=C/c2ccccn2)c2ccccc21	4.2	-85.7*	i	/	/
COc1ccc(OCCC(=O)Nc2cc(C)on2)cc1	0.0	22.5	i	0.2	-11.0
CN1[C@@H]2c3ccc(-c4ccccc4)c(=O)n3C[C@@H]2[C@@H](CO)[C@@H]1C(=O)Nc1ccccc1	/	/	/	/	0.4
O=C(Nc1ccccc1N1CCOCC1)C1(c2ccc(Cl)cc2)CCC1	-0.1	10.3	i	40.7*	/
Cc1ccc(N2CC(C(=O)Nc3ccc(N(C)C)cc3)CC2=O)cc1C (configuration not stated)	-0.4	3.7	i	-2.1	147.7*
Cc1ccc(Cl)cc1NC1=C/C(=N\S(=O)(=O)c2cccs2)c2ccccc2C1=O	-2.8	12.6	i	8.0	-0.1
COc1ccc(NC(=O)N(C)C[C@H]2Oc3c(NS(=O)(=O)c4ccccc4)cccc3C(=O)N([C@@H](C)CO)C[C@H]2C)cc1	/	/	/	-0.9	22.6
CCCC(=O)Nc1ccc2c(c1)C(=O)N(C)[C@@H]1CC[C@H](CC(=O)NCCc3ccccc3)O[C@H]1CO2	/	/	/	0.6	-14.0
COc1ccc(CN(C2CCCC2)S(=O)(=O)c2ccc(-n3cnnn3)c(OC)c2)cc1OC	/	7.9	+	-1.6	49.8
CCOc1ccc(C(=O)C(CN2CCOCC2)c2ccccc2)cc1 (configuration not stated)	0.2	26.8	i	32.3	92.5*
Cc1cc(=O)[nH]c(N/N=C/c2ccccn2)n1	40.0*	-16.4	i	/	/
CC(=O)N(C)C[C@@H]1Oc2ncc(C#CC(C)(C)O)cc2C(=O)N([C@H](C)CO)C[C@@H]1C	/	/	/	2.9	3.3
COCCn1c(CCc2ccccc2)n[nH]c1=S	-0.4	6.6	i	-3.0	/
Fc1ccc(C(c2nnnn2C2CCCC2)N2CCN(Cc3ccccc3)CC2)cc1 (configuration not stated)	-0.1	33.1	i	-14.0	137.1*
COc1c2ccoc2nc2c(OC)cccc12	0.9	15.0	+	-6.3	9.0
O=C(CNC(=O)c1cccs1)c1ccc(Br)cc1	2.8	10.9	i	-3.3	6.5
Cc1cccc(-c2cc3nc(-c4ccccc4)cc(N4CCC5(CC4)OCCO5)n3n2)c1	0.1	39.9	+	2.4	/
CC1CC(C)CN(S(=O)(=O)c2ccc3c(c2)oc(=O)n3CC(=O)NCCCOC(C)C)C1 (configuration not stated)	31.4*	50.6	i	-7.5	-4.5
Cc1ccc(NS(=O)(=O)c2ccc(NC(=O)N3CCCCC3)cc2)cc1	-0.4	16.5	+	/	8.5
Cn1cnnc1SCC(=O)Nc1ccccc1	-0.2	18.6	i	5.9	5.5
COc1ccc(CNc2ncnc3cc(OC)c(OC)cc23)cc1	0.0	19.6	i	7.2	111.3*
O=C(COC(=O)c1ccc(F)cc1F)NCCNC(=O)COC(=O)c1ccc(F)cc1F	-0.4	18.7	i	-1.6	-10.6
O=C1CCN(Cc2ccccc2)CCN1[C@H](CSc1ccccc1)Cc1ccccc1	1.2	11.5	+	5.2	1.0
CCOC(=O)N1CCC(NC(=O)c2cc(C)c3c(C)nn(-c4ccccc4)c3n2)CC1	0.0	24.0	i	-22.5	117.5*
SMILES	HIF activator	AI-2 QS mod	Rce1 inh	PGC1a acetyl inh	Statin myotox sup
O=C1c2ccccc2C(=O)N1CCc1nc2ccccc2c(=O)n1CCCn1ccnc1	-0.4	25.3	i	35.4	95.1*
C=CCNC(=O)c1cc2c(=O)n3cc(C)ccc3nc2nc1NCC1CCCO1 (configuration not stated)	-0.1	16.9	+	/	/
Cc1ccc(NC(=O)CCNS(=O)(=O)c2ccc3[nH]c(=O)oc3c2)cc1F	-0.1	28.8	i	-3.6	111.1*
Cc1ccc(/C(N)=N/OC(=O)Cc2ccccc2)cc1	2.2	-67.4	i	/	/
O=C(Nc1nc(-c2ccccn2)cs1)c1ccccc1-n1cnnn1	52.1*	24.6	/	43.0*	-26.1
COc1ccc(NC(=O)N(C)C[C@@H]2Oc3ccc(NS(=O)(=O)c4ccc(C)cc4)cc3C(=O)N([C@@H](C)CO)C[C@H]2C)cc1	/	/	/	-9.4	1.0
Cc1ccccc1-c1ccc([C@@H]2[C@H](CO)N3C(=O)CN(C(=O)NC4CCCC4)C[C@@H]23)cc1	/	/	/	15.5	/
Cc1ccc(-c2cn(S(=O)(=O)c3cccc4nsnc34)nc2N)cc1	-0.1	35.9	i	-5.6	7.0
Nc1nonc1C(=O)NCCN=Cc1cc(Cc2ccccc2)cc(Br)c1O	0.8	-149.1*	i	2.5	4.8
Oc1c(CN2CCc3ccccc3C2)cc(Cl)c2cccnc12	50.3*	-88.6*	i	11.9	24.1
C[C@@H]1CN([C@H](C)CO)C(=O)Cc2cc(NS(=O)(=O)c3ccc(Cl)cc3)ccc2O[C@H]1CN(C)CC1CCCCC1	/	/	/	9.6	123.6*
Cc1ccc(Cl)cc1N1CCN(C(=O)c2ccc(CN3CCOCC3)cc2)CC1	-0.1	-18.1	i	-5.5	0.2
N#Cc1nc(-c2ccc(F)cc2)oc1NCc1ccco1	0.8	-59.3	i	0.9	6.0
CCOC(=O)N1CCN(C2CC(=O)N(c3ccc(Oc4ccccc4)cc3)C2=O)CC1 (configuration not stated)	-0.6	14.1	i	-2.3	125.5*
O=S(=O)(N[C@@H]1CC[C@H](CCNS(=O)(=O)c2ccccc2Cl)O[C@@H]1CO)c1ccccc1	/	/	/	-2.7	-2.1
CCCCCCCC1CC(=O)C=C(C)C1C(=O)OCC (configuration not stated)	80.6*	8.9	i	-2.6	15.5
C[C@@H]1CN([C@H](C)CO)C(=O)c2cc(NC(=O)C3CCCCC3)ccc2O[C@H]1CN(C)S(=O)(=O)c1ccc(Cl)cc1	/	/	/	16.7	-2.7
Cc1noc(C)c1NC(=O)N(C)C[C@@H]1Oc2c(NC(=O)c3cnccn3)cccc2C(=O)N([C@@H](C)CO)C[C@H]1C	/	/	/	-5.6	-3.3
O=C(N/N=C/c1cc(Br)c(O)c(Br)c1O)c1cccnc1	0.7	72.0	i	4.4	4.0
COc1c(Cl)cc(Cl)cc1C(=O)n1nc(C)cc1C	-0.1	35.0	i	-5.9	97.6*
O=C(C[C@H]1CC[C@H](NS(=O)(=O)c2cccc(F)c2)[C@@H](CO)O1)N1CCCCC1	/	/	/	-3.8	4.0

Screening results (PubChem)
